Measurements from PubChem BioAssay (Tox21).
Where “and” joins values, the source holds several entries; their conditions need not be identical. Equal entries are not always repeated. Values without a mark were called inactive. Records with an inconclusive call do not appear. A call without a number means that no potency is given here. Calls of active or inactive are those of the source. The call rests on the fitted dose curve; in most records, active means well fitted curve in the direction sought with a large enough effect in the repeat runs; inconclusive means weak or mixed curves; inactive means no such curve, though single readings can be large; an effect the other way counts as inactive or inconclusive.

Columns and labels:
[1] = A CellTox Green Cytotoxicity Assay to monitor cytotoxicity in HEK293 cells - 32 hour (AID 1224881); further: nearly all actives have a fitted effect of over 40% in size; further: potency means the concentration at half of the fitted maximal effect
How it was run: (§1)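 Nonlytic real-time cytotoxicity: HEK293 + CellTox Green reagent plated, 5 h preincubation, pintool compound addition (23 nL in DMSO), 37 C for 40 h, fluorescence measured at successive time points.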

[2] = A CellTox Green Cytotoxicity Assay to monitor cytotoxicity in HepG2 cells - 0 hour (AID 1224882); further: nearly all actives have a fitted effect of over 35% in size
How it was run: (§2)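 Read-out is fluorescence of a cyanine dye excluded from live cells that stains DNA of dead HepG2 cells, with signal proportional to cytotoxicity. Plates were read at 0, 8, 16, 24, 32 and 40 h after compound addition.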

[3] = A CellTox Green Cytotoxicity Assay to monitor cytotoxicity in HepG2 cells - 32 hour (AID 1224883); further: nearly all actives have a fitted effect of over 50% in size; further: potency means the concentration at half of the fitted maximal effect
How it was run: as §2

[4] = A CellTox Green Cytotoxicity Assay to monitor cytotoxicity in HEK293 cells - 8 hour (AID 1224884); further: nearly all actives have a fitted effect of over 35% in size; further: potency means the concentration at half of the fitted maximal effect
How it was run: as §1

[5] = qHTS RealTime-Glo MT Cell Viability Assay in HepG2 cells - 16 hour (AID 1224885); further: nearly all actives have a fitted effect of over 50% in size; further: potency means the concentration at half of the fitted maximal effect
How it was run: (§3)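 Real-time, nonlytic viability: 600 HepG2 cells/well mixed with NanoLuc enzyme plus prosubstrate; 5 h settle, compound (DMSO) added by pintool; luminescence monitored over 40 h at 37 C.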

[6] = qHTS RealTime-Glo MT Cell Viability Assay in HEK293 cells - 24 hour (AID 1224886); further: nearly all actives have a fitted effect of over 50% in size; further: potency means the concentration at half of the fitted maximal effect
How it was run: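 Cells + reagent dispensed (600 cells/well, HEK293) → 5 h at 37 C/5% CO2 → 23 nL compound in DMSO pinned → 40 h at 37 C → luminescence read at 0, 8, 16, 24, 32, 40 h.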

[7] = qHTS RealTime-Glo MT Cell Viability Assay in HEK293 cells - 8 hour (AID 1224887); further: nearly all actives have a fitted effect of over 50% in size; further: potency means the concentration at half of the fitted maximal effect
How it was run: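 Cells were seeded together with NanoLuc luciferase and a prosubstrate that viable cells reduce to a luciferase substrate. After a 5 h incubation at 37 C/5% CO2, compounds were added and luminescence was measured repeatedly during 40 h of treatment.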

[8] = A CellTox Green Cytotoxicity Assay to monitor cytotoxicity in HEK293 cells - 16 hour (AID 1224888); further: nearly all actives have a fitted effect of over 35% in size; further: potency means the concentration at half of the fitted maximal effect
How it was run: as §1

[9] = qHTS RealTime-Glo MT Cell Viability Assay in HepG2 cells - 0 hour (AID 1224889); further: nearly all actives have a fitted effect of over 50% in size
How it was run: as §3

[10] = A CellTox Green Cytotoxicity Assay to monitor cytotoxicity in HepG2 cells - 8 hour (AID 1224890); further: nearly all actives have a fitted effect of over 45% in size; further: potency means the concentration at half of the fitted maximal effect
How it was run: as §2

SMILES | Potency [1] | Potency [2] | Potency [3] | Potency [4] | Potency [5] | Potency [6] | Potency [7] | Potency [8] | Potency [9] | Potency [10]
CSC(C)(C)/C=N/O | inactive | inactive | inactive | inactive | inactive | inactive | inactive | inactive | inactive | inactive
CC(Cc1ccc(O)cc1)NCC(O)c1cc(O)cc(O)c1 (stereo not given) | inactive | inactive | inactive | inactive | inactive | inactive | inactive | inactive | inactive | inactive
CC1CCCC1 | inactive | inactive | inactive | inactive | inactive | inactive | inactive | inactive | inactive | inactive
N#Cc1ccc(N(CC(N)=O)CC(F)(F)F)cc1C(F)(F)F | inactive | inactive | inactive | inactive | inactive | inactive | inactive | inactive | inactive | inactive
O=[N+]([O-])c1ccccc1-c1ccccc1 | inactive | inactive | inactive | inactive | inactive | inactive | inactive | inactive | inactive | inactive
O=Cc1ccccc1 | inactive | inactive | inactive | inactive | inactive | inactive | inactive | inactive | inactive | inactive
CC1CN1 (stereo not given) | inactive | inactive | inactive | inactive | inactive | inactive | inactive | inactive | inactive | inactive
Oc1ccc(Cl)c(Cl)c1 | inactive | inactive | inactive | inactive | inactive | inactive | inactive | inactive | inactive | inactive
COc1c2c(cc3c1OCO3)CCN(C)C2 | inactive | inactive | inactive | inactive | inactive | inactive | inactive | inactive | inactive | inactive
COCCC#N | inactive | inactive | inactive | inactive | inactive | inactive | inactive | inactive | inactive | inactive
CC(=O)O.CC(=O)O.CC(=O)O.CC(=O)O.CC(=O)O.CC(=O)O.CC(=O)O.O.O.[Cr].[Cr].[Cr] | inactive | inactive | inactive | inactive | inactive | inactive | inactive | inactive | inactive | inactive
CCOC(=O)CCN(SN(C)C(=O)Oc1cccc2c1OC(C)(C)C2)C(C)C | inactive | inactive | inactive | inactive | inactive | inactive | inactive | inactive | inactive | inactive
CN1C2CCC(C)(C)C1CC(OC(=O)C(O)(c1cccs1)c1cccs1)C2 (stereo not given) | inactive | inactive | inactive | inactive | inactive | inactive | inactive | inactive | inactive | inactive
O=C1C2(Cl)C3(Cl)C4(Cl)C(Cl)(Cl)C5(Cl)C3(Cl)C1(Cl)C5(Cl)C24Cl (stereo not given) | 38.3 µM (active) and 52.6 µM (active) | inactive | 24.1 µM (active) and 41.8 µM (active) | 34.1 µM (active) and 52.6 µM (active) | 48.2 µM (active) and 46.9 µM (active) | 17.1 µM (active) and 41.8 µM (active) | 34.1 µM (active) and 46.9 µM (active) | 42.9 µM (active) and 52.6 µM (active) | inactive | 21.5 µM (active) and 41.8 µM (active)
N#Cc1c2ccccc2cc2ccccc12 | inactive | inactive | inactive | inactive | inactive | inactive | inactive | inactive | inactive | inactive
CN/C(=N\[N+](=O)[O-])NCc1cnc(Cl)s1 | inactive | inactive | inactive | inactive | inactive | inactive | inactive | inactive | inactive | inactive
CCOC(=O)Cc1ccccc1 | inactive | inactive | inactive | inactive | inactive | inactive | inactive | inactive | inactive | inactive
CCOP(=O)(OCC)Oc1nc(Cl)c(Cl)cc1Cl | inactive | inactive | inactive | inactive | inactive | inactive | inactive | inactive | inactive | inactive
OCC(Br)CBr (stereo not given) | inactive | inactive | inactive | inactive | inactive | inactive | inactive | inactive | inactive | inactive
C=C(C)C(=O)[O][Sn]([CH2]CCC)([CH2]CCC)[CH2]CCC | 490 nM (active) | inactive | 616 nM (active) | 11 µM (active) | 436 nM (active) | 309 nM (active) | 776 nM (active) | 8.71 µM (active) | inactive | 871 nM (active)
ClC1(Cl)C2(Cl)C3(Cl)C4(Cl)C(Cl)(Cl)C5(Cl)C3(Cl)C1(Cl)C5(Cl)C24Cl (stereo not given) | inactive | inactive | inactive | inactive | inactive | inactive | inactive | inactive | inactive | inactive
CC(Cc1ccc2c(c1)OCO2)NO (stereo not given) | inactive | inactive | inactive | inactive | inactive | inactive | inactive | inactive | inactive | inactive
